Experimental data from PubChem BioAssay AID434926 (Sanford-Burnham Center for Chemical Genomics, 2010).
This is one part of the list. Unmarked numbers belong to inactive results. Activity calls are given as the source filed them.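 How the source made its calls: active means at least twofold enzyme activation in any of six single-dose repeats, which the averaged readout prints as negative percent; inactive means the rest.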

Molecular target: Intestinal-type alkaline phosphatase (Homo sapiens) (UniProt P09923)
Sequence (P09923 whole entry, looked up): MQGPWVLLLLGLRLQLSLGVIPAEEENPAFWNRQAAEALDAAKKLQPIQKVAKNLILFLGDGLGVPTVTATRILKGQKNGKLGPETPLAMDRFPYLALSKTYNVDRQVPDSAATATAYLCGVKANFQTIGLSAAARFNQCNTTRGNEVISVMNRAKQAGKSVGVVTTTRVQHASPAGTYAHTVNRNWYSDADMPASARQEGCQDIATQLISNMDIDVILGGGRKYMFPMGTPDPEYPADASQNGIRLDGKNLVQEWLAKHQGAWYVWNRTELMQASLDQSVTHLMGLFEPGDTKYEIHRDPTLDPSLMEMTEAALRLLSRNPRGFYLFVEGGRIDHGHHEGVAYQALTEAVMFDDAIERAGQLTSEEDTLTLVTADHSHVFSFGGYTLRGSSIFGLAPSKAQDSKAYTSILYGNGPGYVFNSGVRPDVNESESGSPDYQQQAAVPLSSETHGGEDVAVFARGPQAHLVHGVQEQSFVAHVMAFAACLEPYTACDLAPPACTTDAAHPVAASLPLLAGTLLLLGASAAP
Experiment: human IAP activators, confirmation, biochemical, luminescence, single concentration, uHTS hits (AID 434926)
Conditions: purified IAP, CDP-Star luminescence, 30 min; at 8.3 µM; active compounds read low

Point of comparison: `COc1ccc2c(c1OC)C(=O)N(c1ncn[nH]1)C2`, activation (%Activity, negative = activation) 12.6%. Against it:
- C#CCOCCOCCOCCNc1nc(N2CCN(C(=O)CCCCCCCCCCNC(=O)[C@H]([C@@H](C)CC)n3cc(CCCCN=C(N)N)nn3)CC2)nc(N2CCN(C(=O)CCCCCCCCCCNC(=O)[C@H](CO)n3cc(CCCSC)nn3)CC2)n1 — higher, 38.5%
- NC(=O)COc1ccc(NC(=O)c2ccccc2-c2ccccc2)cc1 — lower, 9.49%
- O=C(Nc1ccon1)c1nc[nH]c1C(=O)NCc1ccccc1 — higher, 88.5%
- COc1cccc(CNS(=O)(=O)c2ccc3c(c2)N(C(C)=O)CCS3)c1 — lower, -34.5%
- CCC(C)C(=O)Nc1ccccc1N1CCN(c2ccc(F)cc2)CC1 (stereo not given) — higher, 13.6%
- COc1cccc(/C=N/NC(=O)c2[nH]nc3c2CCc2ccccc2-3)c1O — higher, 13.9%
- CC(C)Oc1ccc(CCC(=O)NNC(=S)NCc2ccccc2)cc1 — higher, 46.5%
- CCC(C(=O)Nc1ccc(C(C)C)cc1)c1ccccc1 (stereo not given) — lower, -30.6%
- COCCSc1nnc(NC(=O)CCS(=O)(=O)Cc2ccccc2)s1 — lower, -46.9%
- COc1ccc(C(=O)NNc2cc(C)nc(NNC(=O)c3ccc(OC)cc3)n2)cc1 — lower, -9.79%
- Cc1cc(C)cc(NC(=O)NC2CCN(CC(=O)Nc3cccc(Cl)c3C)CC2)c1 — lower, 1.71%
- OC(c1nc2ccc(F)cc2[nH]1)C(O)c1nc2ccc(F)cc2[nH]1 (stereo not given) — higher, 24.7%
- Cn1c(=O)c2sccc2n(Cc2ccc(Br)cc2)c1=O — lower, 6.79%
- O=C(Nc1ccc(Cl)cc1)c1ccsn1 — lower, -68.3%
- CC(=NCc1ccc2c(c1)OCO2)C1=C(O)c2ccccc2C1=O — lower, -2.92%
- CN1/C(=c2/s/c(=C3/C(=O)N(c4ccccc4)NC3=Nc3ccccc3)n(C)c2=O)C(C)(C)c2ccccc21 — lower, -2.61%
- CCN1/C(=C\c2ccc3ccccc3[n+]2CC)Sc2cc(C)ccc21 — higher, 32.7%
- Cc1ccc2c(c1)nnc1nnc(SCC(=O)O)n12 — higher, 33.9%
- CC(C)(C)OC(=O)NCCCCCNC(=O)c1[nH]cnc1C(=O)Nc1nccs1 — lower, -6.96%
- COc1cccc(/C=N\NC(=O)C2=NNC(=O)C2C)c1O (stereo not given) — higher, 34.8%
- COc1cc(NC(=O)COC(=O)c2cnc(C)cn2)c(C)cc1[N+](=O)[O-] — lower, 6.98%
- C[C@H](NC(=O)c1[nH]cnc1C(=O)Nc1nccs1)c1ccccc1 — lower, -3.71%

With `OC1CN=C2Sc3ccccc3N2C1` (stereo not given) the activation (%Activity, negative = activation) was -100% (active).
`COc1ccc(CN2CCC(n3nccc3NC(=O)CCCc3ccccc3)CC2)cc1C` was tested, and the activation (%Activity, negative = activation) was -127% (active).
